# Data from the supplement of paper PMC4380459.
# Tested on: tubulin (bovine brain)
# Assay: tubulin polymerization end-point dOD, fold change relative to DMSO vehicle; higher = more polymerization (stabilization)
# Conditions: 50 µM; 60 min; 37 °C
# Summary of the method: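 Cytoskeleton HTS-Tubulin polymerization kit: bovine brain tubulin (4 mg/ml in G-PEM buffer with PIPES pH 6.9, MgCl2, EGTA and GTP) was assembled on ice with compound at a final 50 μM in 0.5% DMSO in 384-well plates. Plates were warmed to 37°C in a Tecan reader and read at 340 nm every minute for 1 hour. The value is end-point change in optical density as percent fold change versus DMSO vehicle, with runs scaled by means and standard deviations of DMSO and reference-control wells.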
row,Compound,tubulin polymerization end-point dOD [%]
1,COc1ccc2cc(CN(Cc3cccs3)C(=O)Nc3ccccc3OC)c(=O)[nH]c2c1,17.1
2,Cc1ccc2nc(-c3ccc(I)cc3)cn2c1,101
3,CCCC(NC(=O)c1cnc(SC)nc1)c1ccc2c(c1)OCCO2 (centres undefined),2.16
4,Cc1ccc(C)c(NC(=O)CSc2nc3ccc(C(C)C)cc3cc2C#N)c1,-39.1
5,O=C(N/N=C/c1ccc2c3c(cccc13)CC2)C1COc2ccccc2O1 (centres undefined),28.5
6,Cc1ccc2cc(CN(CC3CCCO3)C(=S)Nc3ccccc3)c(=O)[nH]c2c1 (centres undefined),0.1
7,CC1Cc2ccccc2N1C(=O)CSc1nnc(-c2cc3ccccc3cc2O)n1C (centres undefined),-10.6
8,CCS(=O)(=O)N1CCc2cc(C3=NN=C(NCc4ccc5c(c4)OCO5)SC3)ccc21,227
9,CCc1cc2cc(OC)ccc2nc1SCC(=O)Nc1ccccc1C,104
10,Cc1cc2nc(/C=C/c3cccs3)sc2cc1C,43.1
11,COc1ccc2nc(SCC(=O)Nc3ccccc3OC)c(C#N)cc2c1,-9.01
12,CCc1cc2cc3c(cc2nc1SCC(=O)NCCc1ccccc1)OCO3,387
13,Cc1ccc(C2=NN(C(=O)c3ccncc3)C(c3ccccc3F)C2)cc1 (centres undefined),-4.53
14,C/C(=N\Nc1cc(-c2ccccc2)nc(C)n1)c1ccc(C)cc1,-7.02
15,O=C(Nc1ncc(Cc2ccc(Cl)cc2)s1)c1cnccn1,-97.6
16,COc1cccc2sc(NC(=O)C3CN(C(C)=O)c4ccccc4O3)nc12 (centres undefined),-38.1
17,O=C(c1cccnc1N1CCCC1)N1CC=C(c2c[nH]c3ccccc23)CC1,-49.4
18,Cc1ccc2cc(C#N)c(SCC(=O)c3ccc(F)cc3)nc2c1C,20
19,CCc1ccccc1NC(=O)CSc1nc2cc3c(cc2cc1C#N)OCO3,56.6
20,Cc1ccc(NC(=O)c2cc(F)c(Cl)cc2Cl)nc1,-57.6
21,Cc1cccc2cc3c(N)c(C(=O)N4CCCc5ccccc54)sc3nc12,-46.4
22,CCc1ccc2nc(SCC(=O)Nc3cc(C)ccc3C)c(C#N)cc2c1,-12.2
23,COc1ccc(-n2nnnc2SCc2cc3c(cc2Br)OCO3)cc1,-14.8
24,Cc1ccc2[nH]c(=O)c(CN(CC3COCCO3)C(=O)Nc3ccccc3Cl)cc2c1 (centres undefined),23.1
25,COc1ccc(OCc2nnc(SCC(N)=O)n2-c2cc(C)ccc2C)cc1,-39.4
26,O=C(Nc1ccc(N2CCc3sccc3C2)nc1)c1ccccc1Br,14.9
27,Cc1cc(N2CCN(C(=O)c3c[nH]nc3-c3ccccc3)CC2)nc(C(C)C)n1,-15.2
28,CCS(=O)(=O)N1CCc2cc(C(=O)Cn3cnc4sc(C)c(-c5ccccc5)c4c3=O)ccc21,38.3
29,COc1cccc(/C=C(/Cl)c2nc3cc(OC)c(OC)cc3c(=O)[nH]2)c1,42.1
